# Measured values published in PubChem BioAssay (NCATS).
# Inconclusive results are not listed. Unmarked numbers belong to inactive results. Calls come from the whole dose curve; as a rule, active = well fitted curve in the direction sought with a large enough effect; inconclusive = small, poorly fitted or top-dose-only effect, or another doubt; inactive = no such curve, though single readings can be large; an effect the other way counts as inactive or inconclusive.
# Test system: not listed separately
# Experiment: qHTS of Trypanosoma Brucei Inhibitors: LOPAC Validation (AID 624147)
# Details: purified enzyme assay, luminescence, 45 min; series mostly up to 57.5 µM; activity change, negative = inhibition: at the top concentration
# Procedure, shortened: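 Readout: single end-point luminescence (Kinase-Glo Plus, 10 min). Reaction conditions were TbPYK/substrate plus 130 uM ADP, 45 min at RT, pH 7.2 TEA buffer. No-enzyme wells served as controls, and data were normalized before concentration-response fitting.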
# Note: 0% is about no effect.
row,SMILES,"activity change, negative = inhibition [%]"
1,C=CCN1CCc2cc(O)c(O)cc2C(c2ccccc2)C1 (stereo not given),-8.8
2,Nc1ncnc2c1nc(Sc1ccc(Cl)cc1)n2[C@H]1OC2COP(=O)(O)O[C@@H]2C1O (stereo not given in full),4.78
3,CN1CCCC1CCOC(C)(c1ccccc1)c1ccc(Cl)cc1 (stereo not given),-6.88
4,COc1cc(/C=C(\C#N)C(=O)c2ccc(O)c(O)c2)cc(I)c1O,-25
5,NC1CCN(O)C1=O (stereo not given),-16.2
6,CCCn1c(=O)c(C)cn2nc(N)nc12,-18.1
7,COc1ccc(CCn2nnnc2C2(c3ccc(C)cc3)CC2)cc1,-5.33
8,O=c1cc(-c2ccccc2)[nH]c2nc(Cl)ccc12,-6.39
9,NC1CONC1=O (stereo not given),-4.05
10,CSc1nc(N)c2ncn([C@@H]3O[C@H](COP(=O)(O)OP(=O)(O)O)C(O)[C@H]3O)c2n1 (stereo not given in full),-20.1
11,NCC(O)C1CCCCCCC1 (stereo not given),-6.22
12,CN1CC(O)C(O)C(O)C1CO (stereo not given),-2.56
13,Oc1cc(O)c2c(c1)O[C@H](c1ccc(O)c(O)c1)[C@@H](O)C2,-17.4
14,Nc1nc2c(nc(Br)n2C2OC3COP(=O)(O)O[C@@H]3C2O)c(=O)[nH]1 (stereo not given in full),-2.4
15,CCCCCCCCCCCCCCCCCCOC[C@H](COP(=O)([O-])OCC[N+](C)(C)C)OC,1.29
16,CC(O)C(O)[C@H]1CNc2nc(N)[nH]c(=O)c2N1 (stereo not given in full),-5.44
17,N[C@@H](Cc1c[nH]c2ccccc12)C(=O)O,-8.43

# Molecular target: Glucagon-like peptide 1 receptor (Homo sapiens) (UniProt P43220)
# Sequence (P43220 whole entry, looked up): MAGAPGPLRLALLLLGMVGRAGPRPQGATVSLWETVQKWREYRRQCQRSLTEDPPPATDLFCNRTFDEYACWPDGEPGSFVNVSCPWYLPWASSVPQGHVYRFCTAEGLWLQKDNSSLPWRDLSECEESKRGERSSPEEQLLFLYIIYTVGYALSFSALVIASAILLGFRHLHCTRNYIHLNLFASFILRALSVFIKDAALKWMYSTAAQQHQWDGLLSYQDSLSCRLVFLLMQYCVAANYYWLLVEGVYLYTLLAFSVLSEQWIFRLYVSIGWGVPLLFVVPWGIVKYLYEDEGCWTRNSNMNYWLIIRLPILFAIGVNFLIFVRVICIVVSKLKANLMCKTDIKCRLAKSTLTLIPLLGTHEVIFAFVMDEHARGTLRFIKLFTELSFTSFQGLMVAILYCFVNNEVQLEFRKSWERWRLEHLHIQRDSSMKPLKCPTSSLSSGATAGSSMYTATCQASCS
# Experiment: qHTS of GLP-1 Receptor Agonists: LOPAC Validation (AID 624148);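 note: luminescence from a luciferase reporter switched on by cAMP; higher luminescence signal means agonism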
# Details: GLP-1R agonist cell assay; series mostly up to 46.1 µM; activation: at the top concentration
# Procedure, shortened: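 Agonism scored as increased luciferase luminescence driven by cAMP in HEK293 clones carrying GLP-1R. Cells settled 12 hours, received compound for 4-6 hr at 37 deg C, 5% CO2, and were read after 12 min detection reagent at RT.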
row,SMILES,activation [%]
1,O=C1Cc2c([nH]c3ccc(Br)cc23)-c2ccccc2N1,1.48
2,NC(C(=O)N[C@@H]1C(=O)N2C(C(=O)O)=C(Cl)CS[C@H]12)c1ccccc1 (stereo not given in full),-1.13
3,O=C(O)c1ccccc1Nc1cccc(OCc2ccc3ccccc3n2)c1,-1.66
4,NC(Cc1cccc(-c2ccccc2CP(=O)(O)O)c1)C(=O)O (stereo not given),-1.87
5,Cc1cccc(C2CN(C)CCc3c2cc(O)c(O)c3Cl)c1 (stereo not given),12.4
6,Brc1c(Br)c(Br)c2[nH]cnc2c1Br,-1.9
7,N[C@H](C(=O)O)[C@H](Cc1ccccc1)C(=O)O,6.4
8,Cc1ccc2c(c1)C(N1CCN(C)CC1)=Nc1cccnc1N2,0.838
9,c1ccc(C2CN3CCSC3=N2)cc1 (stereo not given),-1.06
10,O=c1[nH]ccc2c(O)cccc12,0.896
11,O=C(O)/C(=C/c1c(C(=O)O)[nH]c2cc(Cl)cc(Cl)c12)c1ccccc1,-1.88
12,N=C(N)c1ccc(OCCCCCOc2ccc(C(=N)N)cc2)cc1 (tested in a mixture with another compound),-1.86
13,CCCCCCCCCCCCCCC[C@H](O)[C@H](N)CO,-0.439
14,NC[C@@H]1O[C@H](c2ccccc2)Cc2c1ccc(O)c2O,7.64
15,Cc1nc2c(OCc3ccccc3)cccn2c1CC#N,1.7
16,COc1ccc(-c2cc3ncc(C)n3c(Nc3ncccc3C(N)=O)n2)cc1OC,-0.986
17,C[C@H]1CC2C3CCC4=CC(=O)C=C[C@]4(C)[C@@]3(Cl)[C@@H](O)C[C@]2(C)[C@@]1(O)C(=O)CO (stereo not given in full),0.426
18,N[C@H](C(=O)O)c1cc(O)cc(O)c1,-0.997
19,CC1=C(C(=O)O)N2C(=O)[C@@H](NC(=O)C(N)C3=CCC=CC3)[C@H]2SC1 (stereo not given in full),0.842

row,SMILES,activation [%]
1,C=CCN1CCc2cc(O)c(O)cc2C(c2ccccc2)C1 (stereo not given),-0.668
2,Nc1ncnc2c1nc(Sc1ccc(Cl)cc1)n2[C@H]1OC2COP(=O)(O)O[C@@H]2C1O (stereo not given in full),5.51
3,CN1CCCC1CCOC(C)(c1ccccc1)c1ccc(Cl)cc1 (stereo not given),-1.67
4,COc1cc(/C=C(\C#N)C(=O)c2ccc(O)c(O)c2)cc(I)c1O,0.873
5,NC1CCN(O)C1=O (stereo not given),-1.55
6,CCCn1c(=O)c(C)cn2nc(N)nc12,7.63
7,COc1ccc(CCn2nnnc2C2(c3ccc(C)cc3)CC2)cc1,7.02
8,O=c1cc(-c2ccccc2)[nH]c2nc(Cl)ccc12,-1.12
9,NC1CONC1=O (stereo not given),0.823
10,CSc1nc(N)c2ncn([C@@H]3O[C@H](COP(=O)(O)OP(=O)(O)O)C(O)[C@H]3O)c2n1 (stereo not given in full),1.43
11,NCC(O)C1CCCCCCC1 (stereo not given),5.13
12,CC(C)NC[C@H](O)COc1ccc(CC(N)=O)cc1,0.404
13,CN1CC(O)C(O)C(O)C1CO (stereo not given),-1.52
14,Oc1cc(O)c2c(c1)O[C@H](c1ccc(O)c(O)c1)[C@@H](O)C2,-1.67
15,O=C(O)Cc1ccc(O)c(O)c1,-1.05
16,Nc1nc2c(nc(Br)n2C2OC3COP(=O)(O)O[C@@H]3C2O)c(=O)[nH]1 (stereo not given in full),-1.54
17,CCCCCCCCCCCCCCCCCCOC[C@H](COP(=O)([O-])OCC[N+](C)(C)C)OC,-1.19
18,CC(O)C(O)[C@H]1CNc2nc(N)[nH]c(=O)c2N1 (stereo not given in full),0.822
19,N[C@@H](Cc1c[nH]c2ccccc12)C(=O)O,-1.54
